# Read-outs that look alike come from different tables or passages of the source.
# Experiments:
# [1] = test system: BTK; conditions: concentration: 1 μM, replicates: in singlicate; n = 1
# [2] = test system: BUB1; conditions: concentration: 1 μM, replicates: in singlicate; n = 1
# [3] = test system: CAMK1B; conditions: concentration: 1 μM, replicates: in singlicate; n = 1
# [4] = test system: CAMK1D; conditions: concentration: 1 μM, replicates: in singlicate; n = 1
# [5] = test system: CAMK1G; conditions: concentration: 1 μM, replicates: in singlicate; n = 1
# [6] = test system: CAMK1; conditions: concentration: 1 μM, replicates: in singlicate; n = 1
# [7] = test system: CAMK2A; conditions: concentration: 1 μM, replicates: in singlicate; n = 1
# [8] = test system: CAMK2B; conditions: concentration: 1 μM, replicates: in singlicate; n = 1
# [9] = test system: CAMK2D; conditions: concentration: 1 μM, replicates: in singlicate; n = 1
# [10] = test system: CAMK2G; conditions: concentration: 1 μM, replicates: in singlicate; n = 1
# [11] = test system: CAMK4; conditions: concentration: 1 μM, replicates: in singlicate; n = 1
# [12] = test system: CAMKK1; conditions: concentration: 1 μM, replicates: in singlicate; n = 1
# [13] = test system: CAMKK2; conditions: concentration: 1 μM, replicates: in singlicate; n = 1
# [14] = test system: CASK; conditions: concentration: 1 μM, replicates: in singlicate; n = 1
# [15] = test system: T1, CDC2L1; conditions: concentration: 1 μM, replicates: in singlicate; n = 1
# T1 construct: gene CDK11B
# [16] = test system: CDC2L2; conditions: concentration: 1 μM, replicates: in singlicate; n = 1
# [17] = test system: T2, CDC2L5; conditions: n = 1
# T2 construct: gene CDK13
# [18] = test system: T3, CDK11; conditions: concentration: 1 μM, replicates: in singlicate; n = 1
# T3 construct: gene CDK19
# [19] = test system: CDK2; conditions: concentration: 1 μM, replicates: in singlicate; n = 1
# [20] = test system: CDK3; conditions: concentration: 1 μM, replicates: in singlicate; n = 1
# [21] = concentration: 1 μM, replicates: in singlicate
# 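Also: KINOMEscan kinase panel screen.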
structure (smiles),measurement,setting,value
O=C(Nc1n[nH]c2nc(-c3cccs3)c(Br)cc12)C1CC1 [SB-735297],%Inh,[1],0%
same,%Inh,[2],0%
same,%Inh,[3],0%
same,%Inh,[4],0%
same,%Inh,[5],0%
same,%Inh,[6],0%
same,%Inh,[7],100%
same,%Inh,[8],100%
same,%Inh,[9],10%
same,%Inh,[10],11%
same,%Inh,[11],0%
same,%Inh,[12],0%
same,%Inh,[13],0%
same,%Inh,[14],13%
same,%Inh,[15],1%
same,%Inh,[16],12%
same,%Inh,[17]; [21],24%
same,%Inh,[18],0%
same,%Inh,[19],77%
same,%Inh,[20],26%
CC(=O)c1c(C)c2cnc(Nc3ccc(N4CCNCC4)cn3)nc2n(C2CCCC2)c1=O,%Inh,[1],0%
same,%Inh,[2],0%
same,%Inh,[3],0%
same,%Inh,[4],2%
same,%Inh,[5],0%
same,%Inh,[6],0%
same,%Inh,[7],0%
same,%Inh,[8],0%
same,%Inh,[9],0%
same,%Inh,[10],0%
same,%Inh,[11],0%
same,%Inh,[12],0%
same,%Inh,[13],0%
same,%Inh,[14],0%
same,%Inh,[15],0%
same,%Inh,[16],3%
same,%Inh,[17]; [21],0%
same,%Inh,[18],0%
same,%Inh,[19],0%
same,%Inh,[20],8%
Nc1nccc(-c2c(-c3ccc(F)cc3)ncn2C2CCN(Cc3ccccc3)CC2)n1 [SB-219980],%Inh,[1],0%
same,%Inh,[2],38%
same,%Inh,[3],56%
same,%Inh,[4],0%
same,%Inh,[5],0%
same,%Inh,[6],12%
same,%Inh,[7],0%
same,%Inh,[8],0%
same,%Inh,[9],0%
same,%Inh,[10],0%
same,%Inh,[11],13%
same,%Inh,[12],2%
same,%Inh,[13],0%
same,%Inh,[14],0%
same,%Inh,[15],7%
same,%Inh,[16],38%
same,%Inh,[17]; [21],0%
same,%Inh,[18],1%
same,%Inh,[19],0%
same,%Inh,[20],0%
COc1ccc(Nc2nccc(N3CCC(NC(=O)C(C)c4ccc(Cl)cc4)C3)n2)cc1 (stereo not drawn) [GSK1379735],%Inh,[1],0%
same,%Inh,[2],17%
same,%Inh,[3],5%
same,%Inh,[4],14%
same,%Inh,[5],0%
same,%Inh,[6],9%
same,%Inh,[7],14%
same,%Inh,[8],25%
same,%Inh,[9],1%
same,%Inh,[10],15%
same,%Inh,[11],0%
same,%Inh,[12],18%
same,%Inh,[13],5%
same,%Inh,[14],48%
same,%Inh,[15],6%
same,%Inh,[16],6%
same,%Inh,[17]; [21],0%
same,%Inh,[18],21%
same,%Inh,[19],0%
same,%Inh,[20],24%
CCn1c(-c2c(N)noc2C)nc2cnccc21 [SB-737856],%Inh,[1],0%
same,%Inh,[2],20%
same,%Inh,[3],0%
same,%Inh,[4],0%
same,%Inh,[5],0%
same,%Inh,[6],0%
same,%Inh,[7],0%
same,%Inh,[8],0%
same,%Inh,[9],0%
same,%Inh,[10],0%
same,%Inh,[11],0%
same,%Inh,[12],13%
same,%Inh,[13],0%
same,%Inh,[14],0%
same,%Inh,[15],0%
same,%Inh,[16],8%
same,%Inh,[17]; [21],98.8%
same,%Inh,[18],7%
same,%Inh,[19],0%
same,%Inh,[20],0%
CC(=O)c1c(C)c2cnc(Nc3ccn(C)n3)nc2n(C2CCCC2)c1=O,%Inh,[1],0%
same,%Inh,[2],2%
same,%Inh,[3],8%
same,%Inh,[4],0%
same,%Inh,[5],1%
same,%Inh,[6],0%
same,%Inh,[7],0%
same,%Inh,[8],0%
same,%Inh,[9],13%
same,%Inh,[10],9%
same,%Inh,[11],0%
same,%Inh,[12],7%
same,%Inh,[13],13%
same,%Inh,[14],12%
same,%Inh,[15],0%
same,%Inh,[16],100%
same,%Inh,[17]; [21],0%
same,%Inh,[18],2%
same,%Inh,[19],3%
same,%Inh,[20],0%
CS(=O)(=O)Cc1ccc(Nc2nccc(-c3c(-c4cccc(NC(=O)C5CCCCC5)c4)nn4ncccc34)n2)cc1 [GSK350559],%Inh,[1],0%
same,%Inh,[2],98.7%
same,%Inh,[3],0%
same,%Inh,[4],0%
same,%Inh,[5],0%
same,%Inh,[6],0%
same,%Inh,[7],15%
same,%Inh,[8],8%
same,%Inh,[9],0%
same,%Inh,[10],0%
same,%Inh,[11],0%
same,%Inh,[12],0%
same,%Inh,[13],0%
same,%Inh,[14],34%
same,%Inh,[15],0%
same,%Inh,[16],27%
same,%Inh,[17]; 1 µM,30%
same,%Inh,[18],0%
same,%Inh,[19],0%
same,%Inh,[20],0%
COC(=O)C(NC(=O)NC1CCN(c2ccnc(Nc3ccc(F)cc3)n2)C1)c1ccccc1 (stereo not drawn) [GSK1379712],%Inh,[1],18%
same,%Inh,[2],37%
same,%Inh,[3],35%
same,%Inh,[4],5%
same,%Inh,[5],0%
same,%Inh,[6],9%
same,%Inh,[7],0%
same,%Inh,[8],0%
same,%Inh,[9],11%
same,%Inh,[10],19%
same,%Inh,[11],0%
same,%Inh,[12],25%
same,%Inh,[13],23%
same,%Inh,[14],2%
same,%Inh,[15],0%
same,%Inh,[16],17%
same,%Inh,[17]; [21],0%
same,%Inh,[18],54%
same,%Inh,[19],81%
same,%Inh,[20],19%
Cc1cnc(N)c(/C=C/c2cncc(C(=O)NCCc3ccc(Cl)cc3Cl)c2)c1.Cl [GSK190937],%Inh,[1],1%
same,%Inh,[2],9%
same,%Inh,[3],0%
same,%Inh,[4],10%
same,%Inh,[5],7%
same,%Inh,[6],12%
same,%Inh,[7],0%
same,%Inh,[8],0%
same,%Inh,[9],6%
same,%Inh,[10],27%
same,%Inh,[11],0%
same,%Inh,[12],7%
same,%Inh,[13],20%
same,%Inh,[14],7%
same,%Inh,[15],0%
same,%Inh,[16],17%
same,%Inh,[17]; [21],0%
same,%Inh,[18],92.8%
same,%Inh,[19],0%
same,%Inh,[20],6%
